Data as given in PubChem BioAssay (EPA / NIEHS).
Records with an inconclusive call do not appear. Calls of active or inactive are those of the source. Rule for the calls, unless noted: active = hit-call score of the fitted dose curve at least 0.9, where 1 is the maximum; inconclusive = response in the unintended direction; inactive = score below 0.9.

How the values were obtained:
[1] = Tanguay_ZF_120hpf_CFIN_legacy: (Legacy) Oregon State University Tanguay Lab 120 Hour Post-fertilization zebrafish Assay for Caudal Fin Malformation (AID 2283649)
Procedure, shortened: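 Binary brightfield scoring of caudal fin defects at 120 hpf after static, light-shielded exposure at 28C from 6 hpf. Tropical 5D embryos, chorion removed with pronase at 4 hpf, final DMSO 0.64%.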

[2] = Tanguay_ZF_120hpf_SWIM_legacy: (Legacy) Oregon State University Tanguay Lab 120 Hour Post-fertilization zebrafish Assay for Swim Bladder Malformation (AID 2283654);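 note: swim bladder malformation in each larva scored yes or no under brightfield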
Procedure, shortened: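 Tropical 5D embryos dechorionated at 4 hpf; 1 embryo/well from 6 hpf; static, sealed, dark exposure at 28C until 120 hpf; final DMSO 0.64%; 5uM trimethyltin chloride positive control; swim bladder defect recorded yes/no; dead embryos not scored.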

[3] = Tanguay_ZF_120hpf_TRUN_legacy: (Legacy) Oregon State University Tanguay Lab 120 Hour Post-fertilization zebrafish Assay for Truncated Body (AID 2283655)
Procedure, shortened: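 Binary presence/absence of truncated body is recorded at 120 hpf by brightfield, with non-mortality endpoints skipped after death. Exposure is static from 6 hpf in sealed dark plates at 28C, using dechorionated wild-type zebrafish, 0.64% DMSO.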

[4] = Tanguay_ZF_120hpf_NC_legacy: (Legacy) Oregon State University Tanguay Lab 120 Hour Post-fertilization zebrafish Assay for Notochord and Tail Malformation (AID 2283656)
Procedure, shortened: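 Binary notochord-distortion calls, made by brightfield inspection, form the read-out; activity is fitted in the positive direction against DMSO. Exposure ran statically from 6 to 120 hpf at 28C with 0.64% DMSO.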

[5] = Tanguay_ZF_120hpf_TR_legacy: (Legacy) Oregon State University Tanguay Lab 120 Hour Post-fertilization zebrafish Assay for Touch Response (AID 2283667)
Procedure, shortened: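 Binary touch-response call at 120 hpf, analysed as gain of signal versus DMSO baseline. Wild-type 5D larvae, static exposure at 28C, 0.64% DMSO final; 5uM trimethyltin chloride as positive control.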

[6] = CCTE_Padilla_ZF_144hpf_TERATOSCORE: (Legacy) CCTE's 144 Hour Post-fertilization zebrafish Assay Teratoscore, Padilla Lab (AID 2283679; active = hit-call score of the fitted dose curve at least 0.9, where 1 is the maximum; inactive = score below 0.9;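 for AC50: zebrafish embryos with chorions exposed by immersion from 6-8 hpf to 5 dpf with daily renewal; teratogenicity score from eye scoring of death hatching and malformations at 144 hpf; higher score means more developmental defects relative to DMSO baseline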)
Procedure, shortened: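 Larvae scored by eye at 144 hpf for death, hatching and malformations after a day in clean Hanks'. Before that, daily-renewed exposure at 80 uM (0.4% DMSO, 26C) from roughly 6-8 hpf through 5 dpf, 4 embryos per chemical.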

[7] = Tanguay_ZF_120hpf_PFIN_legacy: (Legacy) Oregon State University Tanguay Lab 120 Hour Post-fertilization zebrafish Assay for Pectoral Fin Malformation (AID 2283648);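 note: each larva judged yes or no for fin defect by brightfield with dead larvae skipped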
Procedure, shortened: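 Binary pectoral fin malformation call at 120 hpf by brightfield microscopy; 5D wild-type zebrafish, chorion removed at 4 hpf, one embryo per well from 6 hpf, static exposure at 28C; DMSO (0.64% final) as baseline.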

[8] = Tanguay_ZF_120hpf_CIRC_legacy: (Legacy) Oregon State University Tanguay Lab 120 Hour Post-fertilization zebrafish Assay for Circulatory Malformation (AID 2283651)
Procedure, shortened: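 Static exposure, 6–120 hpf, 28C, sealed and dark; one dechorionated 5D embryo/well; DMSO 0.64% v/v final. Binary circulation endpoint by brightfield; dead embryos not scored.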

[9] = tested on: Thyroperoxidase (TPO), gene 54314; assay: CCTE_Simmons_AUR_rTPO: CCTE's Amplex UltraRed Assay for Thyroperoxidase (TPO) Inhibition, Simmons Lab (AID 2283662);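 for AC50: potency for loss of signal meaning inhibition of peroxidase activity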
Procedure, shortened: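 Rat thyroid microsomes (5 ug protein) with 25 uM Amplex UltraRed and 300 uM H2O2 in 200 mM phosphate buffer, 30 min at 37C in dark; fluorescence 544/590 nm. Eight concentrations, 5 nM–87.5 uM final, 0.5% DMSO, triplicate biological replicates.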

[10] = CCTE_Simmons_CellTiterGLO_HEK293T: Viability Assessment in CCTE's Assays for Thyroperoxidase (TPO) Inhibition, Simmons Lab (AID 2283665);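 for AC50: cells exposed to compound for 24 h before readout; actives reduce ATP signal below DMSO vehicle meaning cytotoxicity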
Procedure, shortened: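 Luminescent ATP readout (CellTiter-Glo, 20 min at room temperature) after 24 hr exposure of HEK293T cells to 5 nM–87.5 uM final compound; signal loss relative to DMSO vehicle indicated cytotoxicity; dichlone titrated as positive control.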

[11] = Tanguay_ZF_120hpf_PIG_legacy: (Legacy) Oregon State University Tanguay Lab 120 Hour Post-fertilization zebrafish Assay for Pigmentation Malformation (AID 2283650);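 note: dechorionated Tropical 5D zebrafish embryos exposed singly from 6 to 120 hpf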
Procedure, shortened: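 Brightfield scoring of pigmentation malformation at 120 hpf, recorded as binary present/absent per larva. Exposure: dechorionated 5D wild-type embryos, one per well, static from 6 hpf at 28C, final DMSO 0.64% (vol/vol). Dead embryos not scored.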

[12] = Tanguay_ZF_120hpf_ActivityScore_legacy: (Legacy) Oregon State University Tanguay Lab 120 Hour Post-fertilization zebrafish Assay Score for Activity (AID 2283742);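 for AC50: dechorionated Tropical 5D wild-type zebrafish embryos held singly per well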
Procedure, shortened: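 Dechorionated 5D embryos, one per well, static exposure 6–120 hpf, 28C, sealed and dark; final DMSO 0.64% (vol/vol). Brightfield binary scoring of mortality plus 18 endpoints; gain-of-signal fit versus DMSO baseline.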

[13] = STM_H9_OrnithineISnorm_perc: Stemina devTOX quickPredict H9 human embryonic stem cell (hESC)-based Assay for Ornithine (ORN) Metabolite Biomarker, Normalized (AID 2283712; active = hit-call score of the fitted dose curve at least 0.9, where 1 is the maximum; inactive = score below 0.9;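 note: ornithine released into spent medium during last day measured by mass spectrometry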)
Procedure, shortened: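 UPLC-HRMS readout: endogenous ornithine EIC area / 13C-ORN internal standard, then % of 0.1% DMSO median. H9 hESCs (pluripotent), 72h exposure, re-dosed with fresh media q24h; last 24-h spent media, deproteinized in 40% acetonitrile.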

[14] = STM_H9_CystineISnorm_perc: Stemina devTOX quickPredict H9 human embryonic stem cell (hESC)-based Assay for Cystine (CYSS) Metabolite Biomarker, Normalized (AID 2283713; active = hit-call score of the fitted dose curve at least 0.9, where 1 is the maximum; inactive = score below 0.9)
Procedure, shortened: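 UPLC-HRMS read-out: endogenous cystine peak area in spent medium, normalized to isotope-labeled internal standard and to median of 0.1% DMSO controls. Pluripotent H9 cells, 72h exposure, daily medium/compound replenishment; medium from last 24h sampled.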

[15] = read-out: kallikrein-3 (KLK3), KLK3 (gene 354); assay: LTEA_HepaRG_KLK3: Life Technologies and Expression Analysis (LTEA) Assay for kallikrein-3 (KLK3) using HepaRG (AID 2283652; active = hit-call score of the fitted dose curve at least 0.9, where 1 is the maximum; inactive = score below 0.9); conditions: mRNA level, 48 h; actives raise or lower the signal
Procedure, shortened: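 KLK3 transcript levels were measured by TaqMan qRT-PCR with normalisation to three housekeeping genes. HepaRG cultures received chemicals for 48 h at up to 100 uM (half-log, 8 points, 0.5% DMSO vehicle), fitted in both directions against DMSO.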

[16] = read-out: solute carrier (SLC22A6), SLC22A6 (gene 9356); assay: LTEA_HepaRG_SLC22A6: Life Technologies and Expression Analysis (LTEA) Assay for solute carrier (SLC22A6) using HepaRG (AID 2283653; active = hit-call score of the fitted dose curve at least 0.9, where 1 is the maximum; inactive = score below 0.9); conditions: mRNA level, 48 h; actives raise or lower the signal
Procedure, shortened: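 SLC22A6 transcript was measured by TaqMan qRT-PCR, normalized to three housekeeping genes, after 48 h duplicate exposure of HepaRG cells (100 uM top, half-log steps, 0.5% DMSO); bidirectional fit against vehicle.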

[17] = read-out: solute carrier (SLC10A1), SLC10A1 (gene 6554); assay: LTEA_HepaRG_SLC10A1: Life Technologies and Expression Analysis (LTEA) Assay for solute carrier (SLC10A1) using HepaRG (AID 2283657; active = hit-call score of the fitted dose curve at least 0.9, where 1 is the maximum; inactive = score below 0.9); conditions: mRNA level, 48 h; actives raise or lower the signal
Procedure, shortened: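 HepaRG, 48 h exposure, 8-pt half-log curve from 100 uM in 0.5% DMSO, duplicates. Read-out: TaqMan qRT-PCR of SLC10A1 mRNA, normalized to three housekeeping genes. Gain/loss fit vs DMSO baseline.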

[18] = read-out: matrix metalloproteinase-1 (MMP1), MMP1 (gene 4312); assay: LTEA_HepaRG_MMP1: Life Technologies and Expression Analysis (LTEA) Assay for matrix metalloproteinase-1 (MMP1) using HepaRG (AID 2283658; active = hit-call score of the fitted dose curve at least 0.9, where 1 is the maximum; inactive = score below 0.9); conditions: mRNA level, 48 h; actives raise or lower the signal
Procedure, shortened: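 qRT-PCR (TaqMan, Fluidigm arrays) of MMP1 transcript, normalized against three housekeeping genes and fitted in both directions relative to 0.5% DMSO vehicle. Human HepaRG cultures received duplicate 48 h exposures across 8 points, highest 100 uM with half-log steps.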

[19] = read-out: Cytochrome P450 (CYP24A1_1), CYP24A1 (gene 1591); assay: LTEA_HepaRG_CYP24A1_1: Life Technologies and Expression Analysis (LTEA) Assay for Cytochrome P450 (CYP24A1_1) using HepaRG (AID 2283671; active = hit-call score of the fitted dose curve at least 0.9, where 1 is the maximum; inactive = score below 0.9); conditions: mRNA level, 48 h; actives raise or lower the signal
Procedure, shortened: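 Readout is CYP24A1 transcript level by qRT-PCR, normalized to three housekeeping genes, with gain or loss of signal fitted against 0.5% DMSO. Human HepaRG cells received compound for 48 h at up to 100 uM.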

[20] = STM_H9_OrnCyssISnorm_ratio: Stemina devTOX quickPredict H9 human embryonic stem cell (hESC)-based Assay for Ornithine (ORN):Cystine (CYSS) Ratio (AID 2283714)
Procedure, shortened: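 UPLC-HRMS of spent media: ORN/CYSS ratio of internal-standard-normalized percentages, DMSO (0.1%) baseline. Pluripotent H9 hESCs, 72h exposure, daily re-dosing with fresh media; last 24h media collected.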

Measured: AC50

CC(=O)OCCC(C)C
inactive: [1] | [2] | [3] | [4] | [5] | [6]

O=C(O)CCN(C1(C(=O)NO)CCCC1)S(=O)(=O)c1ccc(Oc2ccc(F)cc2)cc1
inactive: [7] | [1] | [8] | [2] | [4] | [10] | [5]
active: [9] 27.7 µM

CCOCCOCCOCCO
inactive: [1] | [11] | [2] | [3] | [4] | [5] | [12]

CC(C)=CCCC(C)=CC=O
active: [9] 43.8 µM | [13] 0.0217 µM
inactive: [1] | [11] | [8] | [2] | [3] | [4] | [10] | [14]

COc1ccc(/C=C/S(=O)(=O)NC(=O)c2ccc(C)cc2Cl)cc1
inactive: [7] | [1] | [8] | [2] | [3] | [4] | [5] | [6] | [12]

C=CC(=C)CCC=C(C)C
not listed: [6] | [7] | [12] | [13] | [14] | [20]
inactive: all other assays above

CCc1cc(SCc2sc(-c3ccc(C(F)(F)F)cc3)nc2CN2CCN(c3ccc(OC)cc3)CC2)ccc1OCC(=O)O
active: [6] 5.47 µM
inactive: [1] | [11] | [8] | [2] | [3] | [4] | [5]

COc1cccc(-c2ccc(/C=C\CN3CCCCCC3)cc2Cl)c1
active: [6] 2.73 µM | [13] 3.59 µM | [14] 4.11 µM | [20] 3.97 µM | [12] 41.8 µM
inactive: [7] | [11] | [2] | [3] | [4] | [5]

O=C(O)c1cccc(N(Cc2cccnc2)c2ccc(OC(F)F)c(OC(F)F)c2)c1
active: [9] 31.2 µM | [6] 26.5 µM
inactive: [7] | [1] | [8] | [2] | [3] | [4] | [10] | [5]

CCCCCCCCCCCCc1ccccc1
inactive: [7] | [1] | [8] | [2] | [3] | [4] | [5] | [6] | [13] | [14]

O=C(NS(=O)(=O)/C=C/c1ccccc1)c1ccc(F)cc1Cl
inactive: [1] | [11] | [3] | [4] | [5] | [6] | [12]

Cc1ccc(S(=O)(=O)O)cc1C
inactive: [7] | [1] | [8] | [2] | [3] | [4] | [5] | [12]

Cc1ccc(O)cc1
inactive: [7] | [11] | [8] | [3] | [4] | [5] | [12]

COC(=O)c1c(Cl)c(Cl)c(C(=O)OC)c(Cl)c1Cl
inactive: [1] | [8] | [2] | [3] | [4] | [12]

O=C1CCCCCN1
inactive: [1] | [11] | [8] | [2] | [3] | [4] | [5] | [12]

Nc1nc2ncc(CNc3ccc(C(=O)N[C@@H](CCC(=O)O)C(=O)O)cc3)nc2c(=O)[nH]1
inactive: [1] | [11] | [8] | [2] | [3] | [10] | [6] | [13] | [14]
active: [9] 20.5 µM

C1N2CN3CN1CN(C2)C3
inactive: [7] | [1] | [8] | [2] | [4] | [5]

Nc1cccc(N)c1
active: [9] 5.02 µM
inactive: [7] | [11] | [2] | [3] | [10] | [5] | [12]

CCCCCCc1ccc(O)cc1O
inactive: [7] | [11] | [8] | [2] | [3] | [4] | [5]
active: [9] 0.00854 µM | [10] 21.3 µM | [6] 14.9 µM | [12] 43.8 µM

CNS(=O)(=O)c1cc(C(=O)N2CCC(CCN3C4CCC3CC(n3c(C)nc5ccccc53)C4)(c3cccc(F)c3)CC2)c(Cl)cc1F (configuration not stated)
inactive: [7] | [11] | [2] | [3] | [4] | [5]

Cc1c(-c2cccnc2)c2ccccc2n1CCCCC(=O)O
inactive: [1] | [11] | [8] | [2] | [3] | [12]
active: [6] 58.5 µM

CC(C)c1cccc(C(C)C)c1N1C(=O)c2ccc(O)cc2C1=O
active: [17] 78.7 µM | [6] 4.71 µM | [13] 27.8 µM | [14] 24 µM | [20] 14.9 µM
not listed: [3] | [4] | [9] | [10] | [11] | [12]
inactive: all other assays above

CCOC(=O)c1ccc(C2CCC(NC[C@H](O)COc3ccc(O)c(NS(C)(=O)=O)c3)CC2)cc1 (some centres not stated)
active: [9] 1.12 µM | [10] 18.3 µM | [14] 1.37 µM | [20] 1.42 µM
inactive: [7] | [1] | [4] | [5] | [13]

COc1ccc2sc(C(=O)Nc3nnn[nH]3)c(OC(C)C)c2c1
inactive: [7] | [1] | [8] | [2] | [3] | [4] | [5] | [12]
active: [6] 34.4 µM | [13] 1.33 µM | [14] 1.65 µM | [20] 1.52 µM
